Laboratory results taken from PubChem BioAssay (NCI).
Values joined by “and” are separate entries in the source; they are usually repeats but may differ in a detail not shown here. Equal entries are not always repeated. The panel holds about 83,000 compounds, 20% with a hit somewhere; the sample as a whole holds those more often.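 Note: values are percent growth. 100 is the growth of untreated cells, values between 100 and 0 indicate rising inhibition; between -100 and 0 indicates cell death.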 Values without a mark were called inactive. Active and inactive are the calls of the source. The calls were made as follows: active = growth percent below 10; inactive = the rest.

Test system: NCI-H460 lung
Assay: NCI-60 one-dose screen, 48 h (100 = growth as untreated, 0 = no growth, -100 = all killed)
Details: 10 µM unless noted

**Q.** Which growth does the source give for `COc1ccccc1OCC(O)CO` (centres undefined) here?
**A.** 105% and 113%

**Q.** Which growth does the source give for `CC1(C)OC(=O)C(=Cc2ccc(C#N)cc2)C(=O)O1` here?
**A.** 107% and 101%

**Q.** With `CCC(=O)Oc1ccc(OCc2ccccc2)cc1` as the compound, how does the growth read?
**A.** 99.4% and 93.7%

**Q.** With `O=C(c1ccncc1)c1c(Cc2ccccc2)ccc2ccccc12` as the compound, how does the growth read?
**A.** 89.8%

**Q.** Which growth does the source give for `CCCC(=O)Oc1ccc2ccccc2c1` here?
**A.** 98%

**Q.** With `CCOC(=O)C1=C(C)NC(C)=C(C(=O)OCC)C1` as the compound, how does the growth read?
**A.** 107% and 98.2%

**Q.** Which growth does the source give for `C/C(CC(C)C)=N/NC(N)=S` here?
**A.** 102%

**Q.** How did the growth turn out when `OCc1cccc(F)c1` was run?
**A.** 41.8%

**Q.** With `Cc1cc(=NO)cc(C)n1O` as the compound, how does the growth read?
**A.** 107%

**Q.** For `OCc1ccccc1F`, which growth is on record?
**A.** 48.1%

**Q.** Which growth does the source give for `COc1cc(Cl)ccc1C` here?
**A.** 34%

**Q.** With `COC(=O)c1nc(=S)[nH]c(C(=O)OC)c1C(=O)c1ccc(OC)cc1` as the compound, how does the growth read?
**A.** 114%

**Q.** Which growth does the source give for `CCN(CC)C(=S)SCCO` here?
**A.** 104%

**Q.** How did the growth turn out when `OCCSc1ccc(Cl)cc1` was run?
**A.** 108% and 107%

**Q.** How did the growth turn out when `Nc1nc(-c2ccccn2)cc(-c2cc(-c3ccccn3)nc(N)n2)n1` was run?
**A.** 134%

**Q.** With `COc1cc(C2c3cc4c(cc3C(OC(=O)C[n+]3ccccc3)C3COC(=O)C23)OCO4)cc(OC)c1OC` (centres undefined) as the compound, how does the growth read?
**A.** 4.91% (active)

**Q.** With `CSc1nc(N)c(N)c(N)n1` as the compound, how does the growth read?
**A.** 104%

**Q.** How did the growth turn out when `C/C=C(/C(=O)NC(N)=O)C(C)C` was run?
**A.** 100%

**Q.** `CC(O)CCNC(c1ccccc1)C(O)c1ccccc1` (centres undefined) was tested. Which growth did it give?
**A.** 106%

**Q.** How did the growth turn out when `Cc1c(Cl)c(C)c(Cc2c(C)c(Cl)c(C)c(Cl)c2O)c(O)c1Cl` was run?
**A.** 5.16% (active)

Test system: HOP-92 NSCLC
Assay: as above
Details: 10 µM unless noted

**Q.** For `CCCCNC(=O)c1ccccc1C`, which growth is on record?
**A.** 96.3%

**Q.** How did the growth turn out when `CC1(C)CC(=O)NC1=O` was run?
**A.** 114%

**Q.** `COc1ccc(C(=O)C(O)c2ccc(OC)cc2)cc1` (centres undefined) was tested. Which growth did it give?
**A.** 96.2%

**Q.** With `COc1ccc2nccc(Cl)c2c1` as the compound, how does the growth read?
**A.** 98.7%

**Q.** For `O=C(c1ccccc1)C1(Br)CCCCC1`, which growth is on record?
**A.** 88.1%

**Q.** How did the growth turn out when `CN(C=O)c1ccccc1` was run?
**A.** 84.2%

**Q.** `CCOCCC(=O)O` was tested. Which growth did it give?
**A.** 80.5%

**Q.** Which growth does the source give for `Cc1cc2ccccc2c2cc3ccccc3cc12` here?
**A.** 99%

**Q.** How did the growth turn out when `CS(=O)(=O)OCC1NC(=O)C(COS(C)(=O)=O)NC1=O` (centres undefined) was run?
**A.** 96.4% and 104%

**Q.** Which growth does the source give for `Clc1ccc(/C=C/c2ccc3ccccc3n2)cc1` here?
**A.** 42.9% and 67% and 85.3%

**Q.** How did the growth turn out when `CCOC(=O)C1=CC(=O)CC(C)(C)O1` was run?
**A.** 93.5% and 97.1%

**Q.** Which growth does the source give for `CC(=O)Oc1cc(C)c(OC(C)=O)c(C)c1C` here?
**A.** 112%

**Q.** Which growth does the source give for `COc1ccc(/C=N/Nc2nc3ccccc3s2)cc1` here?
**A.** 81.6%

**Q.** Which growth does the source give for `CC1CCC(=O)N1c1ccc(N)cc1` (centres undefined) here?
**A.** 107%

**Q.** `Cc1ccc(N)cc1S(=O)(=O)O` was tested. Which growth did it give?
**A.** 93.1%

**Q.** How did the growth turn out when `CCOC(C)=N` was run?
**A.** 89.7%

**Q.** With `O=C(c1ccc(Cl)cc1)C1C(c2ccccc2)C1[N+](=O)[O-]` (centres undefined) as the compound, how does the growth read?
**A.** 80.9%

**Q.** Which growth does the source give for `CC(CN(C)C)CN1c2ccccc2Sc2ccccc21` (centres undefined) here?
**A.** 21.4%

**Q.** For `CCCC(=O)OCC(COC(=O)CCC)OC(=O)CCC`, which growth is on record?
**A.** 87.3%

**Q.** For `COc1ccccc1OCC(O)CO` (centres undefined), which growth is on record?
**A.** 90%

**Q.** `CC1(C)OC(=O)C(=Cc2ccc(C#N)cc2)C(=O)O1` was tested. Which growth did it give?
**A.** 87.9%

**Q.** For `CCC(=O)Oc1ccc(OCc2ccccc2)cc1`, which growth is on record?
**A.** 89.1%

**Q.** For `O=C(c1ccncc1)c1c(Cc2ccccc2)ccc2ccccc12`, which growth is on record?
**A.** 82%

**Q.** With `CCCC(=O)Oc1ccc2ccccc2c1` as the compound, how does the growth read?
**A.** 89.5%

**Q.** With `CCOC(=O)C1=C(C)NC(C)=C(C(=O)OCC)C1` as the compound, how does the growth read?
**A.** 79.2% and 89.5%

**Q.** Which growth does the source give for `C/C(CC(C)C)=N/NC(N)=S` here?
**A.** 78.2%

**Q.** With `OCc1cccc(F)c1` as the compound, how does the growth read?
**A.** 118%

**Q.** How did the growth turn out when `Cc1cc(=NO)cc(C)n1O` was run?
**A.** 111%

**Q.** For `OCc1ccccc1F`, which growth is on record?
**A.** 106%

**Q.** `COc1cc(Cl)ccc1C` was tested. Which growth did it give?
**A.** 99.3%

**Q.** How did the growth turn out when `COC(=O)c1nc(=S)[nH]c(C(=O)OC)c1C(=O)c1ccc(OC)cc1` was run?
**A.** 95.9%

**Q.** Which growth does the source give for `CCN(CC)C(=S)SCCO` here?
**A.** 109%

**Q.** `OCCSc1ccc(Cl)cc1` was tested. Which growth did it give?
**A.** 101% and 97.7%

**Q.** With `Nc1nc(-c2ccccn2)cc(-c2cc(-c3ccccn3)nc(N)n2)n1` as the compound, how does the growth read?
**A.** 103%

**Q.** `COc1cc(C2c3cc4c(cc3C(OC(=O)C[n+]3ccccc3)C3COC(=O)C23)OCO4)cc(OC)c1OC` (centres undefined) was tested. Which growth did it give?
**A.** 71.5%

**Q.** `CSc1nc(N)c(N)c(N)n1` was tested. Which growth did it give?
**A.** 86.6%

**Q.** How did the growth turn out when `C/C=C(/C(=O)NC(N)=O)C(C)C` was run?
**A.** 94.5%

**Q.** For `CC(O)CCNC(c1ccccc1)C(O)c1ccccc1` (centres undefined), which growth is on record?
**A.** 86%

**Q.** `Cc1c(Cl)c(C)c(Cc2c(C)c(Cl)c(C)c(Cl)c2O)c(O)c1Cl` was tested. Which growth did it give?
**A.** -20% (active)
